Screening results: PubChem BioAssay, National Center for Advancing Translational Sciences (NCATS)
Rows were chosen to be rich in hits. Some 19% of all compounds tested hit in one or more screens of this group.
TDP1 cell CPT – qHTS for Inhibitors of human tyrosyl-DNA phosphodiesterase 1 (TDP1): qHTS in cells in presence of CPT; actives 12% (n = 420,000); Potency, µM (highest dose often 46.2 µM), inactives show at the top dose activity change, negative = growth inhibition, most hits filed as inhibitors; chicken DT40 Tdp1-/-;hTDP1 cells + 20 nM CPT, ATP luminescence, 48 h; further: potency means the concentration at half of the fitted maximal effect; nearly all actives have a fitted effect of over 55% in size
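Cell growth measured by CellTiter-Glo luminescence after a minimum 48 h, 37 C compound exposure with 20 nM CPT in Tdp1-knockout DT40 cells stably expressing hTDP1, seeded 400/well; qHTS titration format.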
HT1080NT lethal – qHTS for induction of synthetic lethality in tumor cells producing 2HG: qHTS for the HT-1080-NT fibrosarcoma cell line. actives 1.6% (n = 360,000). HT-1080-NT fibrosarcoma viability, CellTiter-Glo ATP luminescence, 48 h. Potency, µM (doses to about 46.1 µM), without a hit: top-dose activity, negative = less viability, usual class: cytotoxic;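 further: NT is the 2HG producing partner of a matched IDH1 knockdown line; potency means the concentration at half of the fitted maximal effect; 0% = DMSO-treated cells and -100% = media-only wells without cells; nearly all actives have a fitted effect of over 55% in size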
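Toxicity toward the 2HG-producing NT line was scored as %Activity, normalised to DMSO and no-cell wells, from CellTiter-Glo luminescence after 48 hours' treatment.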
TDP1 cell noCPT – qHTS for Inhibitors of human tyrosyl-DNA phosphodiesterase 1 (TDP1): qHTS in cells in absence of CPT. DT40 Tdp1-/- hTDP1 cells, no CPT, ATP luminescence, 48 h. AID 686978, 2013. Potency, µM (series often up to 46.2 µM), for inactives: at the top dose activity change, negative = growth inhibition, most hits filed as inhibitors. actives 15% (n = 420,000); further: potency means the concentration at half of the fitted maximal effect; nearly all actives have a fitted effect of over 55% in size
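Chicken DT40 Tdp1-/- cells stably complemented with human TDP1 were seeded at 400 cells/well with DMSO in place of 20 nM camptothecin. After compound pinning, cells grew at least 48 hr at 37 °C; viability read by CellTiter-Glo luminescence.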
HT1080 IDH1KD tx – qHTS for induction of synthetic lethality in tumor cells producing 2HG: qHTS for the HT-1080-IDH1KD cell line. HT-1080 IDH1 knockdown viability, ATP luminescence, 48 h. Potency, µM (titrated, usually from 46.1 µM), inactives show at the highest dose activity, negative = toxicity, most hits filed as cytotoxic. actives 2% (n = 360,000);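 further: potency means the concentration at half of the fitted maximal effect; 0% = DMSO wells and -100% = cell-free medium wells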
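Using the IDH1-knockdown HT-1080 line run in the same batch and compound series as the NT line, viability after 48 h at 37 °C was determined by CellTiter-Glo luminescence and expressed as % activity.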
IL1B secr inh – qHTS for Inhibitors of Inflammasome Signaling: IL-1-beta AlphaLISA Primary Screen | THP-1 LPS/ATP IL-1B secretion, AlphaLISA, 16 h; stronger effect = lower value | activity change, % at 57.5 µM | actives 4.7% (n = 360,000) | AID 743279, 2014; in the data active means activity change below about -50%; inconclusive means mostly about -30% to -49%
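THP-1 cells pretreated 1 hr with compounds (up to 57.5 uM final), then stimulated with LPS (250 ng/mL final) plus ATP (1.25 mM final); secreted IL-1B measured by AlphaLISA after 16 hr, decreased signal indicating inhibition.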
Starred values were filed as active, the others as inactive; i = inactive; ? = inconclusive; . = no result given; [ ] = remark or other dose. Unless noted, the call rests on the fitted dose curve; in most records, active means well fitted curve in the direction sought with a large enough effect; inconclusive means small, poorly fitted or top-dose-only effect, or another doubt; inactive means no such curve, though single readings can be large; an effect the other way counts as inactive or inconclusive. Unless noted, on the % scale 0 is the no-effect control and ±100 the full control effect.

SMILES	TDP1 cell CPT	HT1080NT lethal	TDP1 cell noCPT	HT1080 IDH1KD tx	IL1B secr inh
Cc1ccc(NS(=O)(=O)c2ccc(OCC(=O)NCC3CCCO3)cc2)cc1 (centres undefined)	?	-1%	?	8%	39
COc1cc(OC)c(OC)cc1/C=N/NC(=S)NCC1CCCO1 (centres undefined)	7.3µM*	?	?	?	-8
CC(C)OC(=O)/C(=C/c1ccc2c(c1)c1ccccc1n2C)NC(=O)c1ccccc1	?	-1%	10µM*	0%	-1
CCCc1cnc(NCCNCC(O)COc2ccc(Cl)c(Cl)c2)nc1 (centres undefined)	16µM*	18µM*	16µM*	21µM*	.
C[C@@H]1CCC[C@]2(O[C@H](CCO)C[C@@H](O)[C@@H]2O)O1	-5%	9%	3%	8%	0
CCOC(=O)c1sc(N/N=C/c2ccccc2)nc1C	?	?	?	-19%	-5
C=CCOn1c(=O)c(-c2cc3ccccc3o2)[n+]([O-])c2ccccc21	-77%	-17%	18µM*	-6%	28
COc1cccc(/C=C/c2nc(C#N)c(NC3CCCCC3)o2)c1	?	.	4.1µM*	.	.
O=C(CSc1nnc(-c2ccc3c(c2)OCO3)n1-c1ccccc1)c1ccccc1	16µM*	15%	23µM*	23%	7
Cc1nc(SCC(=O)NCC2CCCO2)c2c3c(sc2n1)CCCC3 (centres undefined)	?	-3%	?	-1%	-1
O=c1oc(/C=C/c2ccco2)nc2sc3c(c12)CCC3	3%	2%	-4%	7%	10
COc1ccc(C(=O)Nc2ccc(S(=O)(=O)N3CCCC3)cc2)c(OC)c1	-29%	1%	-26%	-3%	0
Cc1ccc(S(=O)(=O)N2C[C@H]3C(=O)C[C@@H](c4ccccc4)N(S(=O)(=O)c4ccccc4)[C@H]3C[C@H]2c2ccccc2)cc1	-19%	15%	?	17%	6
COc1ccc(C2C(C#N)=C(SC)NC3=C2C(=O)CC(C)(C)C3)cc1 (centres undefined)	6.5µM*	-8%	8.2µM*	-13%	-15
COCCCNC(=O)c1oc2c(c1C)-c1nn(Cc3cccc(Cl)c3)cc1CC2	21µM*	.	18µM*	.	.
N#CC(Cc1cccs1)c1nc2ccccc2[nH]1 (centres undefined)	5%	-1%	-5%	4%	0
CCn1c(=O)c([N+](=O)[O-])c(NCC2CCCO2)c2ccccc21 (centres undefined)	4%	24%	-14%	7%	10
CC(NC(=O)COC(=O)c1ccc2c(=O)n3c(nc2c1)CCCCC3)c1ccccc1 (centres undefined)	-1%	-2%[9.24 µM]	1%	5%	11
O=C(Nc1nnc(-c2cccs2)o1)c1cccc(F)c1	4.6µM*	-23%	7.3µM*	?	65
CC(C)C(=O)Nc1c(C(=O)N2CCN(c3ccccc3F)CC2)oc2ccccc12	10µM*	.	12µM*	.	.
COCCn1c(SCC(=O)Nc2cc(Cl)ccc2OC)nc2c([nH]c3ccccc32)c1=O	-19%	.	-10%	.	.
CCc1ccc(Cn2nnc(C(=O)Nc3ccc(OC)cc3OC)c2N)cc1	2%	-24%	-9%	-16%	14
CCn1nnc2cc(C(=O)Nc3ccc(Br)cc3F)ccc21	4%	.	-19%	.	.
N#C/C(C(N)=O)=C1/CCCN1Cc1ccccc1	4%	-3%	-1%	1%	0
CC1(C)CC2CC(C)(CN2Cc2c(O)ccc3ccccc23)C1 (centres undefined)	?	-9%	13µM*	-4%	-17
C=CCNCCOc1ccc(C)cc1[N+](=O)[O-]	-2%	0%	7%	-4%	-21
